{"source": "PubChem BioAssay (Tox21)", "note": "Calls of active or inactive are those of the source. Calls follow the shape of the dose curve; as a rule, active = well fitted curve in the direction sought with a large enough effect in the signal ratio in the repeat runs (not every such curve was filed as active); inconclusive = weak or mixed curves, or effect the other way; inactive = no such curve, though single readings can be large or run the other way; the % refers to the signal ratio. % is scaled to controls: 0 for no effect and ±100 for the full control effect; potency is read from the fitted curve at half-maximal effect.", "data": [{"molecular_target": "Estrogen receptor (Homo sapiens) (UniProt P03372)", "sequence (P03372 whole entry, looked up)": "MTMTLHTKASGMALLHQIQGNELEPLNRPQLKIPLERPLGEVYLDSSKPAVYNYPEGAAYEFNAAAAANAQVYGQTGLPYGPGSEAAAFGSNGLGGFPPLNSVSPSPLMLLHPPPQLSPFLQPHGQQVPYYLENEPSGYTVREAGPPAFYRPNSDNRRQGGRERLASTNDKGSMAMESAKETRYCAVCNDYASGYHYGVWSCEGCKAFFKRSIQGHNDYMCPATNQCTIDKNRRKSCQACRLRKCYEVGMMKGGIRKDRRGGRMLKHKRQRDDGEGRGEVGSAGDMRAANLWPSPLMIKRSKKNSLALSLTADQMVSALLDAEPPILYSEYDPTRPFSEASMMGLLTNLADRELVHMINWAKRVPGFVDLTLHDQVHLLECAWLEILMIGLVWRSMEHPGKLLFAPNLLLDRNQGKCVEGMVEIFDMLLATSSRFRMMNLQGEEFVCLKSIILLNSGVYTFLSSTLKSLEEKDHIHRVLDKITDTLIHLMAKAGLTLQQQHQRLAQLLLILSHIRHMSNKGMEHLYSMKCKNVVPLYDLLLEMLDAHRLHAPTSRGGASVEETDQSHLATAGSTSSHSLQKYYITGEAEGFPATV", "assay": "qHTS assay to identify small molecule antagonists of the estrogen receptor alpha (ER-alpha) signaling pathway (AID 743069)", "conditions": "HEK293 ER-alpha-UAS-bla, beta-lactamase ratio, antagonist mode; series mostly up to 69.4 µM; activity, negative = inhibition: at the top concentration", "description": "National Center for Advancing Translational Sciences [NCATS]\nNIH Chemical Genomics Center [NCGC]\nU.S. Environmental Protection Agency [EPA]\nNational Institutes of Environmental Health Sciences [NIEHS]\nNational Toxicology Program [NTP]\nU.S. Food and Drug Administration [FDA]\nEstrogen receptor (ER), a nuclear hormone receptor, plays an important role in development, metabolic homeostasis and reproduction. Two subtypes of ER, ER-alpha and ER-beta have similar expression patterns with some uniqueness in both types. Endocrine disrupting chemicals (EDCs) and their interactions with steroid hormone receptors like ER causes disruption of normal endocrine function. To identify the compounds that inhibit ER signaling, an ER-alpha-UAS-bla GripTiteTM cell line (Invitrogen, Carlsbad, CA, USA) containing a beta-lactamase reporter gene under the control of an Upstream Activator Sequence (UAS) stably integrated into HEK293 cells was used to screen the Tox21 10K compound library.\nTox21 Assay Protocol Summary:\nER-alpha-bla cells were cultured in assay medium containing 2% charcoal stripped FBS overnight in the culture flasks before the assay was performed. The cells were dispensed at 5,000 cells/5 uL of assay medium per well into black wall/clear-bottom 1536-well plates using a Multidrop Combi (ThermoFisher Scientific, Waltham, MA) dispenser. After the assay plates were incubated at a 37C and 5% CO2 for 4 hr, 23 nL of compounds dissolved in DMSO, positive controls or DMSO only was transferred to the assay plate by a Pintool station (Kalypsys, San Diego, CA), followed by addition of 1 uL of 17beta-estradiol in assay medium using a Flying Reagent Dispenser (Aurora Discovery, San Diego, CA). The plates were incubated at 37C and 5% CO2 for 18 hr. Then 1 uL of LiveBLAzerTM B/G FRET substrate was added using a Flying Reagent Dispenser, the plates were incubated at room temperature for 2 hours, and fluorescence intensity was measured by an Envision plate reader (PerkinElmer, Shelton, CT).", "values": [{"smiles": "CCC(C)(C)C1CCC(O)CC1", "note": "(stereo not given)", "activity, negative = inhibition": "-10.5% (inactive)"}, {"smiles": "Nc1ccc(S(=O)(=O)O)cc1", "activity, negative = inhibition": "-7.75% [at 79.1 µM] (inactive)"}, {"smiles": "Cc1cc(O)c(C(C)C)cc1Cl", "Potency": "inactive"}, {"smiles": "CC(N)CN", "note": "(stereo not given)", "activity, negative = inhibition": "4.24% [at 79.1 µM] (inactive)"}, {"smiles": "CO[Si](C)(OC)OC", "activity, negative = inhibition": "-26.9% (inactive)"}, {"smiles": "CC1=C(C=O)C(C)(C)CCC1", "activity, negative = inhibition": "17.4% (inactive)"}, {"smiles": "O=C(O)C(Cc1cc(I)c(O)c(I)c1)c1ccccc1", "note": "(stereo not given)", "activity, negative = inhibition": "-2.39% (inactive)"}, {"smiles": "CCOC(=O)c1ccccc1C", "activity, negative = inhibition": "1.69% (inactive)"}, {"smiles": "NC(=O)N(O)[C@@H]1C=C[C@H](Oc2cccc(Oc3ccc(F)cc3)c2)C1", "activity, negative = inhibition": "-16.1% (inactive)"}, {"smiles": "COc1cc2c(N3CCN(C(=O)Nc4ccc(OC(C)C)cc4)CC3)ncnc2cc1OCCCN1CCCCC1", "activity, negative = inhibition": "27.4% (inactive)"}, {"smiles": "OC/C(Br)=C(\\Br)CO", "activity, negative = inhibition": "-19.7% (inactive)"}, {"smiles": "CCCCCCCCCOC(C)=O", "activity, negative = inhibition": "-2.89% (inactive)"}, {"smiles": "C=CCOC(=O)/C=C\\C(=O)OCC=C", "activity, negative = inhibition": "35.2% [at 79.1 µM] (inactive)"}, {"smiles": "O=C(CCCN1CCC(O)(c2ccc(Br)cc2)CC1)c1ccc(F)cc1", "activity, negative = inhibition": "-6.93% [at 32.6 µM] (inactive)"}, {"smiles": "O=C(CCCN1CCN(c2ccc(F)cc2)CC1)NC1c2ccccc2CSc2ccccc21", "note": "(stereo not given)", "Potency": "21.3 µM [inconclusive] (active)"}, {"smiles": "COC(=O)[C@@H]1CC2=CC(=O)CC[C@]2(C)[C@@]23O[C@@H]2C[C@@]2(C)[C@@H](CC[C@@]24CCC(=O)O4)[C@H]13", "activity, negative = inhibition": "-1.06% (inactive)"}, {"smiles": "O=S1OCCO1", "activity, negative = inhibition": "8.92% [at 79.1 µM] (inactive)"}, {"smiles": "CCOC(=O)/C=C/C(=O)O", "activity, negative = inhibition": "16.2% (inactive)"}, {"smiles": "CC(C)C(=O)O", "activity, negative = inhibition": "-5.87% (inactive)"}, {"smiles": "Cc1nc2ccccc2s1", "activity, negative = inhibition": "-7.15% [at 79.1 µM] (inactive)"}, {"smiles": "CN1C(=O)CC(C)(c2ccccc2)C1=O", "note": "(stereo not given)", "activity, negative = inhibition": "-29% (inactive)"}, {"smiles": "CCCCN(CCCC)C(=S)SSC(=S)N(CCCC)CCCC", "activity, negative = inhibition": "-12.2% (inactive)"}, {"smiles": "O=C(O)c1cccnc1C(=O)O", "activity, negative = inhibition": "-14.4% (inactive)"}, {"smiles": "Nc1ccc(S(=O)(=O)O)c(N)c1", "activity, negative = inhibition": "10.5% (inactive)"}, {"smiles": "CCN(Cc1cccc(S(=O)(=O)O)c1)c1ccc(C(=C2C=CC(=[N+](CC)Cc3cccc(S(=O)(=O)[O-])c3)C=C2)c2ccccc2)cc1", "activity, negative = inhibition": "-12.2% (inactive)"}, {"smiles": "CCCOc1ccc(S(=O)(=O)N2CCN(CC)CC2)cc1-c1nc2c(CC)n(Cc3ccccn3)nc2c(=O)[nH]1", "activity, negative = inhibition": "-16.7% (inactive)"}, {"smiles": "CCCCCCCCCCCC[N+](C)(C)CCCS(=O)(=O)[O-]", "activity, negative = inhibition": "-12.8% [at 79.1 µM] (inactive)"}, {"smiles": "CC(C)CCCC(=O)O", "activity, negative = inhibition": "-16.9% (inactive)"}, {"smiles": "CCN(CC)CCNC(=O)c1ccc(NC(C)=O)cc1", "activity, negative = inhibition": "1.11% (inactive)"}, {"smiles": "OC(CCCN1CCCCC1)(c1ccccc1)c1ccccc1", "activity, negative = inhibition": "11.7% (inactive)"}, {"smiles": "O=S(=O)(c1ccccc1)c1ccc(Cl)cc1", "activity, negative = inhibition": "-24.6% (inactive)"}, {"smiles": "CN1CCCN=C1/C=C/c1cccs1", "activity, negative = inhibition": "19.1% (inactive)"}, {"smiles": "C[C@]12CCC(=O)C=C1C=C[C@@H]1[C@@H]2CC[C@@]2(C)[C@H]1CC[C@@]21CCC(=O)O1", "activity, negative = inhibition": "13.9% (inactive)"}, {"smiles": "CCCOCCOCCO", "activity, negative = inhibition": "5.97% (inactive)"}, {"smiles": "C/C=C/C=C/CCCCCCCO", "activity, negative = inhibition": "-9% (inactive)"}, {"smiles": "c1ccc(COCc2ccccc2)cc1", "activity, negative = inhibition": "3.95% [at 79.1 µM] (inactive)"}, {"smiles": "CN(C)CCOC1=Cc2ccccc2Sc2ccc(Cl)cc21", "activity, negative = inhibition": "-19.8% (inactive)"}, {"smiles": "CCCCOC(=O)CCS", "activity, negative = inhibition": "28.3% (inactive)"}, {"smiles": "CC(=O)Oc1ccc(C(=C2CCCCC2)c2ccc(OC(C)=O)cc2)cc1", "activity, negative = inhibition": "5.98% (inactive)"}, {"smiles": "CC(=O)CC(c1ccc([N+](=O)[O-])cc1)c1c(O)c2ccccc2oc1=O", "note": "(stereo not given)", "activity, negative = inhibition": "5.64% [at 32.6 µM] (inactive)"}]}]}
